Laboratory results reported in PubChem BioAssay (NCATS).
Results filed as inconclusive are left out. The source made the active and inactive calls. The call rests on the fitted dose curve; in most records, active means well fitted curve in the direction sought with a large enough effect; inconclusive means small, poorly fitted or top-dose-only effect, or another doubt; inactive means no such curve, though single readings can be large; an effect the other way counts as inactive or inconclusive.

Legend:
[1] = qHTS of pediatric cancer cell lines to identify multiple opportunities for drug repurposing: Primary screen for U-2 OS cells (AID 1347096); further: nearly all actives have a fitted effect of over 50% in size
Procedure, shortened: (§1)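 Cells (500-1,000/well) rested 5 h, then received compounds for 48 h; metabolically active cells were measured by CellTiter-Glo luminescence. Final concentrations spanned up to 46 µM (MIPE, 11-point) or 0.59 nM-46 µM (NPC, 8-point) in primary screens, 11-point in follow-ups.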

[2] = qHTS of pediatric cancer cell lines to identify multiple opportunities for drug repurposing: Primary screen for Saos-2 cells (AID 1347097); further: nearly all actives have a fitted effect of over 40% in size
Procedure, shortened: (§2)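 Plated cells (500-1,000 per well, growth media) were allowed to settle for 5 hours, treated with compound dilutions for 48 hours, then lysed with CellTiter-Glo for 15 min at room temperature before luminescence reading.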

[3] = qHTS of pediatric cancer cell lines to identify multiple opportunities for drug repurposing: Primary screen for SK-N-SH cells (AID 1347098); further: nearly all actives have a fitted effect of over 65% in size
Procedure, shortened: as §1

[4] = qHTS of pediatric cancer cell lines to identify multiple opportunities for drug repurposing: Primary screen for NB1643 cells (AID 1347099); further: nearly all actives have a fitted effect of over 50% in size
Procedure, shortened: as §2

[5] = qHTS of pediatric cancer cell lines to identify multiple opportunities for drug repurposing: Primary screen for LAN-5 cells (AID 1347100)
Procedure, shortened: as §1

[6] = qHTS of pediatric cancer cell lines to identify multiple opportunities for drug repurposing: Primary screen for BT-12 cells (AID 1347101); further: nearly all actives have a fitted effect of over 25% in size
Procedure, shortened: as §1

[7] = qHTS of pediatric cancer cell lines to identify multiple opportunities for drug repurposing: Primary screen for Rh18 cells (AID 1347102); further: nearly all actives have a fitted effect of over 65% in size
Procedure, shortened: as §1

[8] = qHTS of pediatric cancer cell lines to identify multiple opportunities for drug repurposing: Primary screen for RD cells (AID 1347104); further: nearly all actives have a fitted effect of over 55% in size
Procedure, shortened: as §2

[9] = qHTS of pediatric cancer cell lines to identify multiple opportunities for drug repurposing: Primary screen for Rh30 cells (AID 1347107); further: nearly all actives have a fitted effect of over 75% in size
Procedure, shortened: as §1

[10] = qHTS of pediatric cancer cell lines to identify multiple opportunities for drug repurposing: Primary screen for Rh41 cells (AID 1347108); further: nearly all actives have a fitted effect of over 70% in size
Procedure, shortened: as §2

[11] = qHTS of pediatric cancer cell lines to identify multiple opportunities for drug repurposing: Primary screen for OHS-50 cells (AID 1347103); further: nearly all actives have a fitted effect of over 40% in size
Procedure, shortened: as §1

[12] = qHTS of pediatric cancer cell lines to identify multiple opportunities for drug repurposing: Primary screen for MG 63 (6-TG R) cells (AID 1347105); further: nearly all actives have a fitted effect of over 50% in size
Procedure, shortened: as §2

[13] = qHTS of pediatric cancer cell lines to identify multiple opportunities for drug repurposing: Primary screen for control Hh wild type fibroblast cells (AID 1347106); further: nearly all actives have a fitted effect of over 55% in size
Procedure, shortened: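 Cells (500-1,000/well) in growth media were settled 5 h at 37 degrees C, then given compounds for 48 h. Viability was read as CellTiter-Glo luminescence. Primary runs used MIPE at 11 points (0.78 nM-46 µM) and NPC at 8 points (0.59 nM-46 µM); follow-ups used 11 points.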

[14] = qHTS of pediatric cancer cell lines to identify multiple opportunities for drug repurposing: Confirmatory screen for NB1643 cells (AID 1347109); further: nearly all actives have a fitted effect of over 45% in size
Procedure, shortened: as §1

[15] = qHTS of pediatric cancer cell lines to identify multiple opportunities for drug repurposing: Confirmatory screen for A673 cells (AID 1347110);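 further: cells exposed to compound for 48 h before the viability read; nearly all actives have a fitted effect of over 65% in size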
Procedure, shortened: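 Cells plated at 500-1,000/well were treated five hours later with multi-point dilutions up to 46 µM final. After two days, CellTiter-Glo was added and luminescence read.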

[16] = qHTS of pediatric cancer cell lines to identify multiple opportunities for drug repurposing: Confirmatory screen for SK-N-MC cells (AID 1347111);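 further: cells exposed to compound for 48 h before the readout; nearly all actives have a fitted effect of over 70% in size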
Procedure, shortened: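 Seed 500-1,000 cells/well; rest 5 h at 37 degrees C. Pin-transfer compounds, 11-point titration. Incubate 48 h. Add CellTiter-Glo, 15 min RT, read luminescence.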

[17] = qHTS of pediatric cancer cell lines to identify multiple opportunities for drug repurposing: Confirmatory screen for BT-12 cells (AID 1347112); further: nearly all actives have a fitted effect of over 55% in size
Procedure, shortened: as §1

[18] = qHTS of pediatric cancer cell lines to identify multiple opportunities for drug repurposing: Confirmatory screen for LAN-5 cells (AID 1347113); further: nearly all actives have a fitted effect of over 65% in size
Procedure, shortened: as §1

[19] = qHTS of pediatric cancer cell lines to identify multiple opportunities for drug repurposing: Confirmatory screen for DAOY cells (AID 1347114); further: nearly all actives have a fitted effect of over 65% in size
Procedure, shortened: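 Viability measured as metabolically active cells via CellTiter-Glo luminescence following 48 hours of compound exposure, 11-point dilutions in confirmatory testing. 500-1,000 cells/well plated 5 hours before dosing; controls were DMSO and 2.3 µM bortezomib.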

[20] = qHTS of pediatric cancer cell lines to identify multiple opportunities for drug repurposing: Confirmatory screen for NB-EBc1 cells (AID 1347115);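 further: cells exposed to compound for 48 h before the viability read; nearly all actives have a fitted effect of over 45% in size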
Procedure, shortened: as §1

Measured: Potency
Potency means the concentration at half of the fitted maximal effect.

Fc1cc(-c2cccc3ncc(-c4cnn(C5CCNCC5)c4)nc23)cc(F)c1CN1CCOCC1
inactive: [1]
active: [2] 29.6 µM | [3] 24.1 µM | [4] 18.7 µM | [5] 26.4 µM | [6] 27.3 µM | [7] 20.9 µM | [8] 18.7 µM | [9] 23.5 µM | [10] 23.5 µM

NC(=O)Nc1cc(-c2cccc(F)c2)sc1C(=O)N[C@H]1CCCNC1
inactive: [13] | [17]
active: [1] 0.935 µM | [2] 1.32 µM | [3] 1.71 µM | [4] 0.526 µM | [5] 0.469 µM | [7] 13.2 µM | [11] 0.172 µM | [8] 3.72 µM | [12] 7.43 µM | [9] 0.833 µM | [10] 1.87 µM | [14] 0.928 µM | [15] 1.85 µM | [16] 0.414 µM | [18] 0.827 µM | [19] 2.33 µM | [20] 1.65 µM

C#Cc1cccc(Nc2ncnc3cc(OC)c(OCCCCCCC(=O)NO)cc23)c1
active: [1] 1.48 µM | [2] 0.209 µM | [3] 0.121 µM | [4] 0.0743 µM | [5] 0.332 µM | [6] 2.17 µM | [7] 0.469 µM | [8] 0.187 µM | [12] 0.118 µM | [9] 11.8 µM | [10] 0.372 µM | [14] 0.955 µM | [15] 2.4 µM | [16] 0.603 µM | [17] 5.37 µM | [18] 0.676 µM | [19] 2.14 µM | [20] 1.7 µM

Nc1ncnc2c1c(-c1cnc3[nH]ccc3c1)nn2C1CCCC1
active: [1] 2.35 µM | [2] 0.935 µM | [3] 2.15 µM | [4] 5.9 µM | [5] 1.05 µM | [6] 1.37 µM | [7] 0.526 µM | [8] 1.87 µM | [12] 0.118 µM | [13] 1.32 µM | [9] 2.09 µM | [10] 0.935 µM | [14] 8.27 µM | [15] 3.69 µM | [16] 1.65 µM | [17] 3.69 µM | [18] 1.47 µM | [20] 10.4 µM

COc1cc(Nc2ncc(F)c(Nc3ccc4c(n3)N(COP(=O)(O)O)C(=O)C(C)(C)O4)n2)cc(OC)c1OC
inactive: [13]
active: [1] 4.69 µM | [2] 1.18 µM | [3] 4.29 µM | [4] 0.187 µM | [5] 1.87 µM | [7] 1.87 µM | [11] 1.22 µM | [8] 3.32 µM | [12] 0.935 µM | [10] 3.72 µM | [14] 5.85 µM | [15] 7.37 µM | [16] 11.7 µM | [18] 10.4 µM | [19] 3.69 µM

O=C(CCCCCCNC(=O)c1cnc(N(c2ccccc2)c2ccccc2)nc1)NO
inactive: [1]
active: [2] 11.8 µM | [3] 10.8 µM | [4] 3.72 µM | [5] 4.69 µM | [6] 17.2 µM | [7] 5.9 µM | [8] 13.2 µM | [12] 14.8 µM | [9] 14.8 µM | [10] 9.35 µM

CC(C)(C)c1cc(NC(=O)Nc2ccc(-c3cn4c(n3)sc3cc(OCCN5CCOCC5)ccc34)cc2)no1
active: [2] 18.7 µM | [12] 23.5 µM | [14] 16.5 µM | [15] 0.585 µM | [16] 10.4 µM | [17] 26.1 µM | [18] 23.3 µM | [19] 20.8 µM
not listed: [8] | [11] | [20]
inactive: all other assays above

CN(C)CCCN=c1c2ccccc2n(C)c2[nH]c(=O)n(C)c(=O)c12
active: [3] 4.29 µM | [4] 3.32 µM | [5] 2.09 µM | [6] 7.69 µM | [8] 13.2 µM | [10] 9.35 µM | [14] 23.3 µM | [17] 23.3 µM | [18] 23.3 µM
inactive: [1] | [2] | [19]

CNC(=O)c1ccc(N2C(=S)N(c3cnc(C#N)c(C(F)(F)F)c3)C(=O)C23CCC3)cc1F
active: [1] 14.8 µM | [3] 1.21 µM | [4] 3.32 µM | [5] 8.33 µM | [6] 19.3 µM | [7] 14.8 µM | [12] 2.35 µM | [13] 3.72 µM | [9] 1.66 µM | [10] 1.48 µM
inactive: [2] | [14] | [15] | [16] | [17] | [18] | [19] | [20]

Cc1ccc(C(=O)Nc2ccc(CN3CCN(C)CC3)c(C(F)(F)F)c2)cc1C#Cc1cnc2cccnn12
active: [1] 5.9 µM | [2] 2.35 µM | [3] 6.07 µM | [4] 23.5 µM | [5] 11.8 µM | [6] 6.85 µM | [7] 2.09 µM | [8] 3.32 µM | [12] 7.43 µM | [9] 14.8 µM | [10] 9.35 µM | [15] 4.65 µM | [16] 0.0033 µM | [17] 8.27 µM | [19] 8.27 µM
